# From PubChem
# An excerpt weighted towards active compounds, which were near 3.5% of everything screened.
# Anthrax LF prot: anthrax lethal factor protease inhibition. P15917. multiplex microsphere protease cleavage assay, LF. inhibition, % at 10 µM. actives 0.12% (n = 360,000). AID 588501; further: plate controls were buffer without enzyme for full effect and enzyme alone for no effect
# Target sequence (P15917 whole entry, looked up): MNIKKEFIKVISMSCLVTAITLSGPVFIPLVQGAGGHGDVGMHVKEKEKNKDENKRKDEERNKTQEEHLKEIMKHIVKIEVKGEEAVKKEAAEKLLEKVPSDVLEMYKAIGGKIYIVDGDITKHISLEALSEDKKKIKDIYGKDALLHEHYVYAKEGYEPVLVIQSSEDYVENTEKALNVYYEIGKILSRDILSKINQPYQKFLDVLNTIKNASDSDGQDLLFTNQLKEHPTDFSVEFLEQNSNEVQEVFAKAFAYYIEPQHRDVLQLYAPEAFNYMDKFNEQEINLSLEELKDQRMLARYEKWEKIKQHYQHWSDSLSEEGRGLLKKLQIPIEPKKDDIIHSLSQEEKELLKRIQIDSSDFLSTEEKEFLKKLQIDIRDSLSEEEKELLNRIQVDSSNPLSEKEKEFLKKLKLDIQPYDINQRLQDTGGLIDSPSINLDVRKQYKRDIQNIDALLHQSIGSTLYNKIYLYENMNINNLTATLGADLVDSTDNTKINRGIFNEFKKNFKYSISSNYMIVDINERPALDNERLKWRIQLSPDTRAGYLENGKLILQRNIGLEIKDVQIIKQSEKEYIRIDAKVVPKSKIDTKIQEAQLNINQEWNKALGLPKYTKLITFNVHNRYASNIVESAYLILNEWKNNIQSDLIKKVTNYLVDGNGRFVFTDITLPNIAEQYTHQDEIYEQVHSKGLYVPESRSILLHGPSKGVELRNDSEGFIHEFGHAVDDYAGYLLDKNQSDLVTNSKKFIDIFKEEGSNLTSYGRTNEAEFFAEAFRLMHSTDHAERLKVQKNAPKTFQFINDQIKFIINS
# BoNT A protease: BoNT A light chain protease inhibition; multiplex microsphere protease substrate cleavage, flow cytometry; inhibition, % at 10 µM; actives 0.17% (n = 360,000); further: plate controls were buffer without enzyme for full effect and enzyme alone for no effect
# Autofluor counter: counter-screen for toxin protease inhibitors: compound fluorescence; compound autofluorescence counterscreen, microsphere flow cytometry; stronger effect = higher value; fluorescence intensity (concentration not given with the values); AID 624483; actives 3.1% (n = 360,000); in the data active means fluorescence intensity above about 16000; inconclusive means no clear call, values can overlap the other calls
# BoNT-F LC inh: blocks Botulinum neurotoxin F light chain protease; Multiplex microsphere protease cleavage assay, flow cytometry; inhibition, % at 10 µM; actives 0.22% (n = 360,000); AID 588497; in the data active means inhibition above about 35%, passing the limit was not always enough; inconclusive means no clear call, values can overlap the other calls; further: plate controls were buffer without enzyme for full effect and enzyme alone for no effect
# Active calls of the source: *; ? = inconclusive. Unless noted, no stated cut-off is given here; in the data, active means inhibition above about 30%; inconclusive means no clear call, values can overlap the other calls; inactive means below that.
SMILES,Anthrax LF prot,BoNT A protease,Autofluor counter,BoNT-F LC inh
CCn1c(NC(=O)c2ccccc2F)c(-c2cccs2)c(=O)c2ccccc21,7,0,5635,-3
COc1ccccc1NCC(=O)NC(=O)NC1CCCCC1,-6,0,3786,-3
Cc1cc(C)n(-c2nc3ccccc3c(=O)n2OCc2ccc(Cl)cc2)n1,-2,?,22331*,-3
COC(=O)c1nn(-c2ccc(OC)cc2)c(=O)cc1Oc1cccc(Cl)c1,0,?,20164*,-4
Cc1ccc(NC(=O)CSc2nc3ncc(Cl)cc3[nH]2)c(C)c1,1,-1,5749,-5
COc1ccc(C=NCCC2(O)CC(C)N(C)CC2C)cc1 (stereo not drawn),3,2,4478,54*
O=C1NC(=O)c2cc(NC(=O)C3CCCO3)ccc21 (stereo not drawn),-4,?,22178*,-1
Cc1ccc(Cn2ccc(NC(=O)c3cc(-c4ccc(F)cc4)on3)n2)cc1,0,-1,24044*,-3
CC(C)Nc1nc(NC(C)C)nc(N(C)C(N)=O)n1,-1,2,19916*,2
Cc1nn(Cc2ccccc2)c(Cl)c1/C=N/NC(=O)c1cccnc1,1,0,2135,-3
COc1ccc(C(CNC(=O)c2ccc(OCc3c(C)noc3C)cc2)N2CCCC2)cc1 (stereo not drawn),-2,-5,17256*,7
Cc1c(OCc2nn[nH]n2)ccc2c3c(c(=O)oc12)CCCC3,-1,2,22827*,1
CC(C)n1ncc2c(C(=O)NCCc3ccc(F)cc3)cc(C3CC3)nc21,-4,1,6360,-3
CCCOc1ccc(C2C(=O)N(C3CCCCC3)CC(=O)N2CCC)cc1OC (stereo not drawn),1,0,20044*,2
CCC(C)NCCOCCOc1ccccc1-c1ccccc1 (stereo not drawn),-5,0,23087*,-5
COc1ccc(-c2noc(Cn3cc(S(=O)(=O)N4CCCC4)ccc3=O)n2)cc1,-5,1,?,7
CCOc1ccc(C(=O)C[n+]2cccc3cc(C)ccc32)cc1,12,-18,25078*,79*
CCOc1cccc(CNCCSc2nnnn2C)c1,1,-1,4920,-6
CN(C)Cc1cn(CCC(=O)O)c2ccccc12,1,-1,24504*,-6
CCn1c(SCC(=O)N/N=C/C=C\c2ccccc2[N+](=O)[O-])nnc1-c1ccccc1,-3,-1,16357*,-2
CC(=O)Nc1ccc(NC(=O)CSc2nnc(CC(C)O)n2-c2ccccc2)cc1 (stereo not drawn),-5,-4,3363,?
COc1ccc2cc([C@H](C)C(=O)N(C)Cc3ccccc3N3CCCC3)ccc2c1,-18,-10,21814*,-1
CC1(C)CC(=O)C=C(Nc2ccc(Br)cn2)C1,-3,-2,13373,-20
O=C(c1cccs1)N1C[C@H](O)[C@@H](n2cc(-c3ccc(F)cc3)nn2)C[C@@H]1c1ccccc1,2,0,3590,1
CCc1cc(C(=O)Nc2ccccc2)cs1,-2,-2,16734*,-4
SMILES,Anthrax LF prot,BoNT A protease,Autofluor counter,BoNT-F LC inh
COc1ccccc1OCC(=O)Nc1ccc(Cl)cc1,-2,?,23170*,-4
Cc1nc(Nc2ccc3c(c2)OCCO3)c2oc3ccccc3c2n1,-2,0,2440,-4
CC(=O)N1CCN(Cc2nc3cc(NC(=O)Cn4nc(C)c5ccccc5c4=O)ccc3n2C)CC1,-1,0,9828,-7
CN(C)c1nc(NCc2ccccc2)nc(SCC(=O)Nc2ccc(Cl)c(Cl)c2)n1,3,0,19687*,-1
CN1CCC(NC(=O)c2cc(-c3cccc(Br)c3)nc3ccccc23)CC1,-10,0,5838,5
O=C(CCCn1c(SCC(=O)NC2CCCCC2)nc2ccccc2c1=O)NCC1CCCO1 (stereo not drawn),-3,0,21817*,-1
Cc1cc(N2CCCC2)ccc1NC(=O)COc1ccccc1,-12,-22,15008,-68
CC(c1ccccc1)n1c(N2CCNCC2)nc2c1c(=O)[nH]c(=O)n2C (stereo not drawn),-8,-4,3133,?
C=CCN(c1ccc(C(=O)NC(C)C)cc1)S(C)(=O)=O,-5,0,23751*,-2
CC(C)[C@H](NC(=O)c1ccccc1)C(=O)OCC(=O)c1ccc2c(c1)NC(=O)CO2,-1,-1,23418*,0
O=C(Cc1ccccc1)Nc1ccc(C(=O)O)cc1,3,?,23610*,-3
COc1cc(C(=O)OCC(=O)Nc2ccc3c(c2)OC(F)(F)O3)ccc1OCc1c(C)noc1C,-3,-1,3487,-15
Cc1cc(C)c(S(=O)(=O)N(CC(=O)N2CCOCC2)C2CCCCC2)c(C)c1,-4,0,3596,-4
COC(=O)CSc1cc(C(F)(F)F)nc(-c2ccccn2)n1,8,0,8920,4
Cc1cccc(-c2n[nH]c(=S)n2Cc2ccccc2)c1,1,-1,3630,-10
Cc1cccc(NC(=O)c2nc[nH]c2C(=O)N(C)Cc2ccccc2)c1,-8,0,3424,9
CN(Cc1ccco1)C(=O)c1cc2c(s1)-c1ccc(Cl)cc1S(=O)(=O)C2,-2,-1,6239,2
COc1cc(Cl)cc(C2NC(=O)NC(C)=C2C(C)=O)c1OCC(=O)O (stereo not drawn),-4,-3,16937*,-4
O=C(Nc1cccc(C(=O)Nc2cccc(Br)c2)c1)c1ccccc1,9,1,3493,1
O=c1cc(-c2ccccc2Cl)c2c([nH]1)CCC2,-9,-1,5713,-9
CCOc1ccc(CC(=O)Nc2sc(Cc3ccccc3)cc2C(N)=O)cc1OCC,-2,-5,17390*,-8
COC(=O)CSc1nnc(-c2cccnc2)n1-c1cccc(OC)c1,1,0,7937,1
C/C(Cl)=C\Cn1c(NCCc2ccccc2)nc2c1c(=O)n(C)c(=O)n2C,0,?,6537,36*
COc1ccc(CNC(C)(C)C)cc1Cl,-1,0,16540*,1
O=C(Nc1ccc2c(c1)OCCO2)C1CCN(S(=O)(=O)c2cccs2)CC1,2,?,23275*,-3
SMILES,Anthrax LF prot,BoNT A protease,Autofluor counter,BoNT-F LC inh
CCc1cc2c3c(c(=O)oc2cc1OCC(=O)OC)CCCC3,-5,-1,4001,?
C#CCOCCOCCOCCNc1nc(N2CCN(C(=O)Cn3cc(CCCN=C(N)N)nn3)CC2)nc(N2CCN(C(=O)[C@H](CCCCN)n3cc(CCCC)nn3)CC2)n1,-8,-1,4393,-23
CC(C)C12CN3CCN(CC(C3)C1O)C2 (stereo not drawn),-2,-2,16737*,-5
CCOc1ccc(N(C)Cc2cc(=O)oc3ccc(OCC)cc23)cc1,1,2,3027,-24
CCOC(=O)COc1ccccc1/C=C\[N+](=O)[O-],-2,-1,2241,1
O=C(COC(=O)c1cn(-c2ccccc2)nc1-c1ccccc1)c1cccc([N+](=O)[O-])c1,-5,-1,16553*,-5
Cc1cccc(NC(=O)CN(C)S(=O)(=O)c2ccc(Br)cc2)n1,-4,?,17225*,-4
Cc1nc(CS(=O)(=O)c2ccc(Cl)cc2)sc1C(=O)O,-9,-5,3371,?
